# Laboratory results as given in PubChem BioAssay.
# “And” between values parts separate entries of the source, which are not always exact repeats. Equal values may be shown once. The source made the active and inactive calls. Cut-off read from the data, not from the text of the source, unless noted: active = inhibition above about 80%; inactive = the rest.
# Columns and labels:
# [1] = growth inhibition of CRL1545 osteosarcoma cells, cell-based, cisplatin and BGB IC20 combos (AID 1671464); conditions: stronger effect = higher value;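 note: cells exposed to compound for 96 hours before readout; 0% = vehicle DMSO and 100% = high DMSO killing control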
# F380Y = assay: modulators of BK channel variants, profiling panel, selectivity assay, cell-based, U2OS BacMam, thallium flux, beta subunits (AID 1259406;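 active = thallium flux through the channel raised or lowered by more than 3 SD from vehicle-only wells, actives on both sides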;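 note: initial slope of Thallos dye fluorescence rise after thallium is added; log ratio against the mean of 0.3% DMSO vehicle wells on the same plate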); conditions: at 30 µM
# F380Y/beta1 = assay: as above; conditions: at 30 µM
# [2] = UWB1.289 ovarian carcinoma cell growth inhibition, synergistic combos for chromothripsis tumors, BGB or cisplatin combos (AID 1671456); conditions: UWB1.289 ovarian carcinoma cells, stronger effect = higher value;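 note: cells exposed to compound for four days; 0% = vehicle DMSO and 100% = killing by high DMSO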
# [3] = LFS_MB_2R medulloblastoma cell growth inhibition, synergistic combos for chromothripsis tumors, cisplatin combos (AID 1671457); conditions: LFS_MB_2R medulloblastoma cells, stronger effect = higher value;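 note: cells exposed to compound for four days before readout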
# [4] = MDA-MB-436 breast carcinoma cell growth inhibition, synergistic combos for chromothripsis tumors, BGB or cisplatin combos (AID 1671458; call rule not given here;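 note: cells exposed for 96 hours; 0% = vehicle DMSO and 100% = killing by high DMSO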); conditions: MDA-MB-436 breast carcinoma growth inhibition, drug combinations, stronger effect = higher value
# [5] = UWB1.289_BRCA1 ovarian cancer growth, cell-based, BGB or cisplatin combinations (AID 1671459); conditions: UWB1.289 BRCA1 ovarian carcinoma, drug combinations, stronger effect = higher value
# [6] = human astrocyte viability loss, single and combined drugs, cytotoxicity control for chromothriptic childhood tumor combination screen, cell-based, BGB or cisplatin IC20 combos (AID 1671460); conditions: Human astrocytes, drug combinations, stronger effect = higher value;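 note: cells exposed to compounds for 96 hours before viability readout; 0% = vehicle and 100% = killing control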
# [7] = growth inhibition of BT084 medulloblastoma cells, cell-based, ICGC_MB145, cisplatin and BGB IC40 combos (AID 1671461); conditions: drug combinations, stronger effect = higher value;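 note: cells exposed to drugs for 96 hours; 0% = vehicle DMSO and 100% = high DMSO full killing control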
# [8] = growth inhibition of RCMB18 medulloblastoma cells, cell-based, cisplatin and BGB IC40 combos (AID 1671462); conditions: stronger effect = higher value;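 note: cells exposed to compound for four days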
# [9] = measured here: inhibition with BGB combination, at 0.05 µM
# [10] = measured here: inhibition with cisplatin combination, at 0.05 µM
# [11] = measured here: combination with cisplatin, at 0.5 µM
# [12] = measured here: combination with cisplatin, at 5 µM
# [13] = measured here: BGB combination, at 0.5 µM
# [14] = measured here: BGB combination, at 5 µM
# [15] = measured here: cisplatin combination, at 0.5 µM
# [16] = measured here: cisplatin combination, at 5 µM
# [17] = BGB combination, concentration series, at 5 µM
# [18] = cisplatin combination, concentration series, at 5 µM
# [19] = measured here: combo with BGB IC20, at 0.5 µM
# [20] = measured here: combo with cisplatin IC20, at 0.5 µM
# [21] = cisplatin combination, at 0.5 µM
# [22] = measured here: BGB IC40 combination 0.05 uM, at 0.05 µM
# [23] = measured here: BGB IC40 combination, at 0.05 µM
# [24] = measured here: with BGB IC20 combination, at 0.5 µM
# [25] = measured here: with cisplatin IC20 combination, at 0.5 µM
compound,measurement,setting,value
Nc1nc2c(ncn2CCC(CO)CO)c(=O)[nH]1,inhibition,"[1]; single agent, at 0.05 µM",-14.4% and -21.2%
same,inhibition,"[1]; single agent, at 5 µM",-30.6% and 1.59%
same,log fold change Tl+ flux,F380Y,0.0173 (inactive)
same,log fold change Tl+ flux,F380Y/beta1,-0.0111 (inactive)
N#Cc1ccc(C(c2ccc(C#N)cc2)n2cncn2)cc1,log fold change Tl+ flux,F380Y,-0.0169 (inactive)
same,log fold change Tl+ flux,F380Y/beta1,0.0204 (inactive)
CN(C/C=C/C#CC(C)(C)C)Cc1cccc2ccccc12,log fold change Tl+ flux,F380Y,-0.0709 (inactive)
same,log fold change Tl+ flux,F380Y/beta1,-0.00172 (inactive)
Cc1c(O)cccc1C(=O)N[C@@H](CSc1ccccc1)[C@H](O)CN1C[C@H]2CCCC[C@H]2C[C@H]1C(=O)NC(C)(C)C,log fold change Tl+ flux,F380Y,0.0722 (inactive)
same,log fold change Tl+ flux,F380Y/beta1,0.0513 (inactive)
Nc1[nH]c(=O)ncc1F,inhibition,[2]; at 0.5 µM,-7.68% (inactive)
same,inhibition,[2]; [9],-29.7%
same,inhibition,[2]; [10],-21.7%
same,inhibition,[3]; at 0.5 µM,-27.6% (inactive)
same,inhibition,[3]; [11],-24.1%
same,inhibition,[3]; [12],-29.1%
same,inhibition,[4]; at 0.5 µM,-31.1% (inactive)
same,inhibition,[4]; [13],-21.4%
same,inhibition,[4]; [14],-20.1%
same,inhibition,[4]; [15],-54.4%
same,inhibition,[4]; [16],-28.4%
same,inhibition,[5]; [17],-10.1%
same,inhibition,[5]; at 0.5 µM,-22% (inactive)
same,inhibition,[5]; [18],-7.2%
same,inhibition,[6]; at 0.5 µM,-16.9% (inactive)
same,inhibition,[6]; [19],-11.3%
same,inhibition,[6]; [20],-15.3%
same,inhibition,[7]; at 0.5 µM,-18.1% (inactive)
same,inhibition,[7]; [21],-7.67%
same,inhibition,"[7]; cisplatin combination, at 5 µM",-29%
same,inhibition,[7]; [22],-18.5%
same,inhibition,"[7]; single agent, at 5 µM",-35%
same,inhibition,[8]; at 0.5 µM,-4.87% (inactive)
same,inhibition,"[8]; cisplatin combo, at 5 µM",12.7%
same,inhibition,[8]; [23],-1.76%
same,inhibition,[8]; [11],22.6%
same,inhibition,"[8]; single agent, at 5 µM",67.5%
same,inhibition,[1]; at 0.5 µM,-33% (inactive)
same,inhibition,[1]; [24],-8.11%
same,inhibition,[1]; [25],-45.4%
same,inhibition,"[1]; single agent, at 0.05 µM",-16.8%
same,inhibition,"[1]; single agent, at 5 µM",-1.42%
same,log fold change Tl+ flux,F380Y,0.0331 (inactive)
same,log fold change Tl+ flux,F380Y/beta1,0.0164 (inactive)
S=P(N1CC1)(N1CC1)N1CC1,inhibition,[2]; at 0.5 µM,-18.2% (inactive) and 3.65% (inactive)
same,inhibition,[2]; [9],-11.2% and -17.2%
same,inhibition,[2]; [10],-30.7% and -4.4%
same,inhibition,[3]; at 0.5 µM,-6.41% (inactive) and -22.2% (inactive)
same,inhibition,[3]; [11],-11.5% and -15%
same,inhibition,[3]; [12],6.16% and -16.8%
same,inhibition,[4]; at 0.5 µM,3.12% (inactive) and -15.6% (inactive)
same,inhibition,[4]; [13],5.95% and -18.7%
same,inhibition,[4]; [14],29.4% and 17.8%
same,inhibition,[4]; [15],-1.16% and -30.9%
same,inhibition,[4]; [16],28.2% and 9.67%
same,inhibition,[5]; [17],4.52% and 17.6%
same,inhibition,[5]; at 0.5 µM,-8.8% (inactive) and -2.14% (inactive)
same,inhibition,[5]; [18],2.09% and 16%
same,inhibition,[6]; at 0.5 µM,-9.07% (inactive) and -1.79% (inactive)
same,inhibition,[6]; [19],3.46% and -2.7%
same,inhibition,[6]; [20],-14.4% and -11.6%
same,inhibition,[7]; at 0.5 µM,0.706% (inactive) and -3.22% (inactive)
same,inhibition,[7]; [21],-14.4% and 6.01%
same,inhibition,"[7]; cisplatin combination, at 5 µM",-20% and -51.6%
same,inhibition,[7]; [22],-8.78% and -15.6%
same,inhibition,"[7]; single agent, at 5 µM",-22.6% and -19.6%
same,inhibition,[8]; at 0.5 µM,-6.9% (inactive) and -9.28% (inactive)
same,inhibition,"[8]; cisplatin combo, at 5 µM",-6.08% and -6.23%
same,inhibition,[8]; [23],-9.84% and -6.48%
same,inhibition,[8]; [11],-21.1% and 0.266%
same,inhibition,"[8]; single agent, at 5 µM",-45.9% and -29.6%
same,inhibition,[1]; at 0.5 µM,-18.6% (inactive) and -31% (inactive)
same,inhibition,[1]; [24],7.82% and -2.28%
same,inhibition,[1]; [25],-31.7% and -45.4%
same,inhibition,"[1]; single agent, at 0.05 µM",-43.5% and 4.65%
same,inhibition,"[1]; single agent, at 5 µM",-38.5% and 10.3%
CN(C)/N=N/c1nc[nH]c1C(N)=O,inhibition,[2]; at 0.5 µM,18.9% (inactive) and 3.21% (inactive)
same,inhibition,[2]; [9],0.064% and -13.3%
same,inhibition,[2]; [10],3.6% and -43.6%
same,inhibition,[3]; at 0.5 µM,10.1% (inactive) and -20.6% (inactive)
same,inhibition,[3]; [11],14.2% and -25.1%
same,inhibition,[3]; [12],-36.9% and -16%
same,inhibition,[4]; at 0.5 µM,1.6% (inactive) and -18.5% (inactive)
same,inhibition,[4]; [13],7.15% and -18%
same,inhibition,[4]; [14],1.32% and -19%
same,inhibition,[4]; [15],0.111% and -24.2%
same,inhibition,[4]; [16],-5.49% and -14.5%
same,inhibition,[5]; [17],47.3% and 36.9%
same,inhibition,[5]; at 0.5 µM,15.9% (inactive) and 4.03% (inactive)
same,inhibition,[5]; [18],53.7% and 25.2%
same,inhibition,[6]; at 0.5 µM,-0.79% (inactive) and 0.55% (inactive)
same,inhibition,[6]; [19],-3.87% and 2.32%
same,inhibition,[6]; [20],-4.67% and -1.77%
same,inhibition,[7]; at 0.5 µM,-1.62% (inactive) and -14.7% (inactive)
same,inhibition,[7]; [21],-8.23% and -62.9%
same,inhibition,"[7]; cisplatin combination, at 5 µM",1.87% and -8.42%
same,inhibition,[7]; [22],46.6% and -5.42%
same,inhibition,"[7]; single agent, at 5 µM",-9.68% and -13.7%
same,inhibition,[8]; at 0.5 µM,-1.34% (inactive) and -9.83% (inactive)
same,inhibition,"[8]; cisplatin combo, at 5 µM",6.92% and -42.9%
same,inhibition,[8]; [23],-11.2% and -7.61%
same,inhibition,[8]; [11],10.1% and -9.31%
same,inhibition,"[8]; single agent, at 5 µM",3.33% and -8.99%
same,inhibition,[1]; at 0.5 µM,-2.87% (inactive) and -54.9% (inactive)
same,inhibition,[1]; [24],-14.8% and -42.6%
same,inhibition,[1]; [25],0.906% and -63.6%
same,inhibition,"[1]; single agent, at 0.05 µM",-1.35% and -67.8%
same,inhibition,"[1]; single agent, at 5 µM",10.4% and -50.2%
O=c1oc2c(O)c(O)cc3c(=O)oc4c(O)c(O)cc1c4c23,inhibition,[2]; at 0.5 µM,-3.64% (inactive)
same,inhibition,[2]; [9],-22.8%
same,inhibition,[2]; [10],-16.6%
same,inhibition,[3]; at 0.5 µM,-23% (inactive)
same,inhibition,[3]; [11],-27.7%
same,inhibition,[3]; [12],-17%
same,inhibition,[4]; at 0.5 µM,-9.5% (inactive)
same,inhibition,[4]; [13],-12.3%
same,inhibition,[4]; [14],-25.4%
same,inhibition,[4]; [15],-5.2%
same,inhibition,[4]; [16],-11.4%
same,inhibition,[5]; [17],12.5%
same,inhibition,[5]; at 0.5 µM,-1.72% (inactive)
same,inhibition,[5]; [18],19.2%
same,inhibition,[6]; at 0.5 µM,10.8% (inactive)
same,inhibition,[6]; [19],0.281%
same,inhibition,[6]; [20],16.2%
same,inhibition,[7]; at 0.5 µM,-21.3% (inactive)
same,inhibition,[7]; [21],-17.9%
same,inhibition,"[7]; cisplatin combination, at 5 µM",-19.7%
same,inhibition,[7]; [22],1.07%
same,inhibition,"[7]; single agent, at 5 µM",-27.1%
same,inhibition,[8]; at 0.5 µM,-15.5% (inactive)
same,inhibition,"[8]; cisplatin combo, at 5 µM",10.7%
same,inhibition,[8]; [23],-24.9%
same,inhibition,[8]; [11],18.1%
same,inhibition,"[8]; single agent, at 5 µM",-30.9%
same,inhibition,[1]; at 0.5 µM,-12.1% (inactive)
same,inhibition,[1]; [24],3.22%
same,inhibition,[1]; [25],-19.8%
same,inhibition,"[1]; single agent, at 0.05 µM",-16%
same,inhibition,"[1]; single agent, at 5 µM",12.2%
NC(=O)NO,inhibition,[2]; at 0.5 µM,5.4% (inactive)
same,inhibition,[2]; [9],5.3%
same,inhibition,[2]; [10],-10.2%
same,inhibition,[3]; at 0.5 µM,11.7% (inactive)
same,inhibition,[3]; [11],8.29%
same,inhibition,[3]; [12],17%
same,inhibition,[4]; at 0.5 µM,-8.14% (inactive)
same,inhibition,[4]; [13],-5.6%
same,inhibition,[4]; [14],-2.86%
same,inhibition,[4]; [15],-19.6%
same,inhibition,[4]; [16],19.7%
same,inhibition,[5]; [17],13.1%
same,inhibition,[5]; at 0.5 µM,4.57% (inactive)
same,inhibition,[5]; [18],15.7%
same,inhibition,[6]; at 0.5 µM,-3.17% (inactive)
same,inhibition,[6]; [19],-6.58%
same,inhibition,[6]; [20],5.32%
same,inhibition,[7]; at 0.5 µM,3.97% (inactive)
same,inhibition,[7]; [21],0.756%
same,inhibition,"[7]; cisplatin combination, at 5 µM",-27.3%
same,inhibition,[7]; [22],10.1%
same,inhibition,"[7]; single agent, at 5 µM",1.06%
same,inhibition,[8]; at 0.5 µM,12.5% (inactive)
same,inhibition,"[8]; cisplatin combo, at 5 µM",15.7%
same,inhibition,[8]; [23],-13.6%
same,inhibition,[8]; [11],28.2%
same,inhibition,"[8]; single agent, at 5 µM",-32.4%
same,inhibition,[1]; at 0.5 µM,-15.5% (inactive)
same,inhibition,[1]; [24],6.18%
same,inhibition,[1]; [25],-26.4%
same,inhibition,"[1]; single agent, at 0.05 µM",-10.2%
same,inhibition,"[1]; single agent, at 5 µM",-5.37%
